What follows are sequences tested on PXR:RXRa (NR concentration 270 nM, RXRa partner concentration 90 nM) (assay: PBM binding z-score (relative to random genomic background probes); higher = stronger binding; sequences stand for … in GC…GCGATTGACAGCGTAGAATGAAGG).
Procedure, shortened: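 Antibodies against each partner of ligand-free nuclear receptor dimers (one per run) detected binding on custom Agilent 4×180K protein-binding microarrays after 1 h incubation. The double-stranded probes had 34-nt variable regions carrying direct-repeat seeds, single-nucleotide variants, half-site ablations and random human genomic background sequences. Binding z-scores, from regression-normalized fluorescence, use the random background probes as reference.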

Question: ATTCGGAGGACAAAGGTCAGAGCTACGCCAGTGA was tested. Which PBM binding z-score did it give?
Answer: 3.99

Question: How did the PBM binding z-score turn out when GGAACGAGGGCAAGTTGATGGCAGAGTTTGATGG was run?
Answer: 0.948

Question: Which PBM binding z-score does the source give for AGTCAAAGTTCACTAGGTCACGTAAGATTCAGCT here?
Answer: 5.52

Question: For TCTTGTAGATCAGGAGGTTAAGAAAGCTGGCCAA, which PBM binding z-score is on record?
Answer: 0.352

Question: Which PBM binding z-score does the source give for TAGCCTAGGTCAGATCGGTCCAGTATACGCTATA here?
Answer: 2.34

Question: How did the PBM binding z-score turn out when ATCTCTAGGTAACCAAGTTCAGGGAATGCCGAAC was run?
Answer: 2.04

Question: How did the PBM binding z-score turn out when TCGAGTAGGTTAGGGGCGTTCAGAATGGCGTCGA was run?
Answer: 0.471

Question: Which PBM binding z-score does the source give for TCATATAGGTAAACAGGGGAAAGTCCGTAAGTTA here?
Answer: 0.921

Question: How did the PBM binding z-score turn out when ACTATTAGTTGAGACGAGGGCAACCTATAGGTTG was run?
Answer: 1.39

Question: For CCTACTGGGCCATCAGGCCATTGATATCAACGTT, which PBM binding z-score is on record?
Answer: -0.281

Question: How did the PBM binding z-score turn out when TCTCGGAGCACACGAAGGTCAGAGCTTTCCAGAG was run?
Answer: 1.12

Question: Which PBM binding z-score does the source give for ATCTCTAGGTAACCAAGTTCAATGAATGCCGAAC here?
Answer: 2.72

Question: With TGGATGAGGTTAAAGATCAGGGAACGTGGCGTCG as the sequence, how does the PBM binding z-score read?
Answer: 2.71

Question: With CTCGAAAGGTCGGTTGAGGTGCGTATACGGATAA as the sequence, how does the PBM binding z-score read?
Answer: 1.84

Question: How did the PBM binding z-score turn out when ATCGAAAGGTCGAGCTGAGTATAGAGAAAGGGAA was run?
Answer: 2.5

Question: ACAGACATGTGAGTGAAGGTAACTCAGCTGGACG was tested. Which PBM binding z-score did it give?
Answer: -0.554

Question: How did the PBM binding z-score turn out when CAAACTAGGTCACGGAAGGTCAAAGTCGAATGAC was run?
Answer: 6.99

Question: Which PBM binding z-score does the source give for TAGCATAGGTCATTGGGCCAGTATAGTACGCATC here?
Answer: 2.87

Question: With AGTCAAAGTTCATCTAGGTAACGTATGATATGCT as the sequence, how does the PBM binding z-score read?
Answer: 5.12

Question: How did the PBM binding z-score turn out when AGAATGAGGTTAAGATGAGGGAAACAGAATACAT was run?
Answer: 1.35

Question: How did the PBM binding z-score turn out when CCTCCAAGGTCAATGCTAGGTCAGTGAAAGCATT was run?
Answer: 4.52

Question: Which PBM binding z-score does the source give for TCGAGTAGGTTAGGGGCAGTCAGAATGGCGTCGA here?
Answer: 0.184

Question: ATCGAAAGGTCGACGAGGTGTGTATACACCGTTT was tested. Which PBM binding z-score did it give?
Answer: 2.67

Question: How did the PBM binding z-score turn out when CCTACTGGGCCATTCAGAGGTCTTTGATCATATG was run?
Answer: -0.375

Question: ATCGAAACGTCGAGGTGAGTATAGAGAAAGGGAA was tested. Which PBM binding z-score did it give?
Answer: -0.126

Question: How did the PBM binding z-score turn out when CCCAGCAGGCCAGGGTCACTCAAGCATTTCGCTT was run?
Answer: 2.46

Question: With CTTCCAAGGTCAATGCTAGGTCAGTGAAAGCATT as the sequence, how does the PBM binding z-score read?
Answer: 4.64

Question: How did the PBM binding z-score turn out when GGTACGAGGGCATTCGAGTTGATAGCATGGCGAT was run?
Answer: 3.64

Question: For TGTCAAAGTTCAAAGGTAACGTACGTATCCACAC, which PBM binding z-score is on record?
Answer: 5.63

Question: With GGAACGAGAGCAAAGTTGATAGCATCTGTCGACG as the sequence, how does the PBM binding z-score read?
Answer: -0.47

Question: GCTATTAGTTGAAAGGGCAACCAAATGATTCTCG was tested. Which PBM binding z-score did it give?
Answer: 0.803

Question: Which PBM binding z-score does the source give for ATATGTAGGTTACAACCGGGTCATTCAGGCTATG here?
Answer: 3.88

Question: With TCTTGTAGATCAACAGGGGGTTAAGAAAGATCGA as the sequence, how does the PBM binding z-score read?
Answer: 2.5

Question: With CCTACTGGGCCAAAAAGCTCATTGATGCCGATAA as the sequence, how does the PBM binding z-score read?
Answer: -0.847

Question: For AGTCAAAGTTCAGGACGAGTTAACGTAAAGCACG, which PBM binding z-score is on record?
Answer: 3.59

Question: TGAATGAGGTTAAAGATTAGGGAACGTGGCGTCG was tested. Which PBM binding z-score did it give?
Answer: 1.33

Question: With CAAACTAGGTCCCGAAAGGTCAAAGTCGAATGAC as the sequence, how does the PBM binding z-score read?
Answer: 5.58

Question: CCAAGTTGGTCAGGAGGTCACACACCGGATATGA was tested. Which PBM binding z-score did it give?
Answer: 4.24

Question: With AGTCAAAGTTCAGGACGATGTAACGTAAAGCACG as the sequence, how does the PBM binding z-score read?
Answer: 2.22

Question: Which PBM binding z-score does the source give for GCAACGAGGGCAAAGTTGATAGCATCTGTCGACG here?
Answer: 1.18
